Screening data as filed in PubChem.
Most compounds without a hit are left out; they make up all but 7.9% or so of the library.
SW480 rerep: A quantitative high throughput screen for small molecules that induce DNA re-replication in SW480 colon adenocarcinoma cells; Potency, µM (top dose mostly 46.1 µM), usual class: activators; SW480 DNA re-replication, Hoechst DNA content imaging, 48 h; 340,000 tested, 1.8% active; further: nearly all actives have a fitted effect of over 55% in size
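Hoechst fluorescence of nuclei (405 nm excitation, 500-530 nm emission) measured by plate-scanning imager after 48 hr compound exposure at 37 C; re-replication scored as increased number of nuclei with elevated intensity.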
MCF10A rerep: A quantitative high throughput screen for small molecules that induce DNA re-replication in MCF 10a normal breast cells; MCF 10A DNA re-replication, Hoechst nuclear intensity, 48 h; Potency, µM (series often up to 46.1 µM), most hits filed as activators; 350,000 tested, 2.9% active; AID 624296, 2012; further: nearly all actives have a fitted effect of over 50% in size
KB-3-1 cytotox: qHTS assay for MDR1-selective chemotherapeutics: Primary screen using the parental adenocarcinoma cell KB-3-1. 400,000 tested, 1.4% active. KB-3-1 viability, CellTiter-Glo ATP luminescence, 72 h. Potency, µM (titrated, usually from 46.1 µM), actives largely listed as cytotoxic; further: nearly all actives have a fitted effect of over 60% in size
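Parental KB-3-1 viability, qHTS format: 72 h compound exposure, 37 °C; CellTiter-Glo; media-only wells and DMSO plates as controls; concentration-effect fits on corrected data.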
HT1080-NT tox: qHTS for induction of synthetic lethality in tumor cells producing 2HG: qHTS for the HT-1080-NT fibrosarcoma cell line | HT-1080-NT fibrosarcoma viability, CellTiter-Glo ATP luminescence, 48 h | Potency, µM (top dose mostly 46.1 µM), most hits filed as cytotoxic | 360,000 tested, 1.6% active | AID 686970, 2013;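 further: NT is the 2HG producing partner of a matched IDH1 knockdown line; nearly all actives have a fitted effect of over 55% in size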
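750 cells/well, RPMI + 5% FBS; 2 h settle, compound pin-transfer, 48 h at 37 degrees C. CellTiter-Glo 10 min RT, luminescence. Normalized to DMSO and media-only wells.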
HT1080 IDH1KD tx: qHTS for induction of synthetic lethality in tumor cells producing 2HG: qHTS for the HT-1080-IDH1KD cell line | HT-1080 IDH1 knockdown viability, ATP luminescence, 48 h | Potency, µM (highest dose often 46.1 µM), hits mostly cytotoxic | 360,000 tested, 2% active | AID 686971, 2013
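Assay cells: HT-1080 with IDH1 knockdown, 750 per well, RPMI/5% FBS. Exposure: 48 h at 37 °C following 2 h pre-incubation. Read: CellTiter-Glo luminescence; fitted concentration-response, curve class assigned.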
KB-V1 cytotox: qHTS assay for MDR1-selective chemotherapeutics: Primary screen using the drug-selected MDR subline cells KB-V1; 400,000 tested, 3.4% active; Potency, µM (doses to about 46.1 µM), usual class: cytotoxic; KB-V1 MDR cells viability, CellTiter-Glo, 72 h; further: nearly all actives have a fitted effect of over 60% in size
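KB-V1 MDR subline cells in DMEM (phenol-red free, 10% FBS) exposed to compounds in qHTS concentration series for 72 h at 37 degrees C. Viability read by CellTiter-Glo luminescence; concentration-effect curves fitted after normalization and correction.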
Each line names hits and unclear results; the compound was inactive in the other large screens; ! = a repeat was not active. The call rests on the fitted dose curve; in most records, active means well fitted curve in the direction sought with a large enough effect; inconclusive means small, poorly fitted or top-dose-only effect, or another doubt; inactive means no such curve, though single readings can be large; an effect the other way counts as inactive or inconclusive.

Cc1cccc(Nc2cnn(C34CC5CC(CC(CC(=O)O)(C5)C3)C4)c(=O)c2Cl)c1	none
CCCCCCCCN1C(=O)[C@H](CC(=O)NCCCCc2ccccc2)C[C@@]2(C(=O)OC)CC(C)(C)CC=C12	HT1080 IDH1KD tx inconclusive, KB-V1 cytotox inconclusive (no result: SW480 rerep, MCF10A rerep)
CCC(COC(=O)Nc1cccc(C)c1)NC(=O)OCC(C)C (stereo unspecified)	KB-V1 cytotox 3.66µM
Cc1cccc(-c2nnc(NC(=O)c3ccc(Cl)cc3)o2)c1	SW480 rerep inconclusive, MCF10A rerep 14.6µM, KB-3-1 cytotox inconclusive, HT1080-NT tox inconclusive, HT1080 IDH1KD tx inconclusive, KB-V1 cytotox 13µM
NCC1CCN(c2nc3ccccc3c3c2CCCC3)CC1	SW480 rerep inconclusive, MCF10A rerep inconclusive, KB-3-1 cytotox 23.1µM, HT1080 IDH1KD tx inconclusive, KB-V1 cytotox 14.6µM
CCCCNC(=S)NNC(=O)c1ccncc1	none
c1ccc(-n2ncc3c(NCc4ccc5c(c4)OCO5)ncnc32)cc1	MCF10A rerep inconclusive, HT1080-NT tox inconclusive, HT1080 IDH1KD tx inconclusive, KB-V1 cytotox 21µM
Cn1c2ccccc2c(=O)c2ccc(C#Cc3ccc(N)cc3)cc21	SW480 rerep 14.6µM, MCF10A rerep inconclusive, HT1080-NT tox inconclusive, HT1080 IDH1KD tx inconclusive
Cc1cc(C)n(-c2nnc(NC(C)(C)C)nn2)n1	MCF10A rerep inconclusive
O=C1c2ccccc2C(=O)N1CCCc1c[nH]c2ccccc12	MCF10A rerep inconclusive, KB-V1 cytotox 21µM
C=CCn1c(-c2ccc(S(=O)(=O)N3CCOCC3)cc2)csc1=Nc1ccccc1	MCF10A rerep inconclusive, KB-3-1 cytotox inconclusive
Cc1cc(C(=O)COC(=O)c2ccc(N)c([N+](=O)[O-])c2)c(C)n1-c1ccc2c(c1)OCO2	KB-3-1 cytotox inconclusive, HT1080 IDH1KD tx inconclusive, KB-V1 cytotox inconclusive
NNC(=O)/C(=C\c1ccco1)NC(=O)c1ccco1	SW480 rerep inconclusive, MCF10A rerep 20.6µM, HT1080-NT tox 14.6µM, HT1080 IDH1KD tx inconclusive
CCCNC(=O)c1ccccc1NC(=O)c1ccccc1N(C)S(=O)(=O)c1ccccc1	SW480 rerep inconclusive, MCF10A rerep inconclusive, KB-3-1 cytotox inconclusive, KB-V1 cytotox 9.2µM
CCCn1c(=N)c(C#N)cc2c(=O)n3ccccc3nc21	SW480 rerep inconclusive
CN1CCN(C(=S)c2ccc(-c3cc(Cl)ccc3Cl)o2)CC1	none
CCCn1c(=O)c2c(nc3n2CCCN3Cc2ccccc2)n(C)c1=O	none
COc1ccc(-c2cn3cc(C)ccc3n2)cc1Br	none
O=C(Nc1nnc(-c2ccc(F)cc2)o1)c1cc(Cl)sc1Cl	MCF10A rerep 1.03µM, KB-3-1 cytotox inconclusive
CSc1ccccc1OCc1cc(C(=O)NCCn2nc(C)cc2C)no1	none
O=C1CN(C(=O)CCCc2c[nH]c3ccccc23)c2ccccc2N1	MCF10A rerep 16µM
CC1(C)Cc2c(sc3ncn4nc(CCC(=O)O)c(=O)nc4c23)CO1	none
CCOC(=O)c1[nH]c(C)c(/C(O)=C2\C(=O)C(=O)N(CCCN(C)C)C2c2cccnc2)c1C (stereo unspecified)	MCF10A rerep inconclusive, KB-V1 cytotox inconclusive
COc1ccccc1OCCCCN1CCCCC1	none
O=C(Cc1cccs1)NCc1cccc(CNC(=O)Cc2cccs2)c1	none
NNC(=O)c1ccc(CSc2cccc3cccnc23)cc1	none
COc1ccc(C2c3ccc4ccccc4c3Oc3ncn(CCN4CCOCC4)c(=N)c32)cc1 (stereo unspecified)	SW480 rerep 23.1µM, KB-3-1 cytotox inconclusive, HT1080-NT tox inconclusive, HT1080 IDH1KD tx inconclusive, KB-V1 cytotox inconclusive
O=C(CCNc1ccccc1)c1cccc([N+](=O)[O-])c1	SW480 rerep 8.2µM, MCF10A rerep 3.7µM, HT1080 IDH1KD tx inconclusive
Nc1sc(-c2ccccc2)cc1-c1n[nH]c(=S)n1C1CCCCC1	SW480 rerep 3.3µM, MCF10A rerep 3.3µM, KB-3-1 cytotox inconclusive, HT1080-NT tox 3.7µM, HT1080 IDH1KD tx 1.5µM
COc1cccc(N2CCN(C(=O)CC(C)(C)CC3=NS(=O)(=O)c4ccccc4N3)CC2)c1	MCF10A rerep inconclusive
COc1cccc(C(=O)Cn2c(=N)n(C)c3ccccc32)c1	KB-3-1 cytotox 10µM, HT1080-NT tox inconclusive, HT1080 IDH1KD tx inconclusive
CCCCCCSc1cc(-c2nc3cc(C)ccn3c2NCCCC)ccc1OC	MCF10A rerep inconclusive, HT1080-NT tox 26µM, HT1080 IDH1KD tx 23µM, KB-V1 cytotox 21µM!
O=C(Nc1ccc(Oc2ccc(NC(=O)Nc3ccccc3Cl)cc2)cc1)Nc1ccccc1Cl	SW480 rerep 12µM, MCF10A rerep inconclusive, KB-3-1 cytotox inconclusive
CC1(C)CC2CC(C)(CN2C(=S)NC(=O)c2ccccc2Cl)C1 (stereo unspecified)	MCF10A rerep inconclusive, KB-V1 cytotox inconclusive
COc1ccccc1-c1sc2cc3c(cc2c1-c1ccc(OCCN2CCOCC2)cc1)OCO3	none
CCOc1cc(/C=C(/C#N)C(=O)Nc2ccc(O)cc2)cc(Br)c1O	SW480 rerep 2.06µM, MCF10A rerep 0.184µM, KB-3-1 cytotox 1.03µM, HT1080-NT tox 1.84µM, HT1080 IDH1KD tx 2.31µM, KB-V1 cytotox inconclusive
CC(NC(N)=O)C(=O)Nc1ccc(Cl)c(S(=O)(=O)Nc2ccc(Cl)cc2)c1 (stereo unspecified)	none
CC(=O)C1=C(c2cccc([N+](=O)[O-])c2)N(C(C)=O)n2c(C)nnc2S1	SW480 rerep inconclusive, MCF10A rerep 23µM, KB-3-1 cytotox 15µM, HT1080-NT tox inconclusive, HT1080 IDH1KD tx inconclusive
Cc1ccc(N2CCN(C3=NC(=O)C(Cc4ccccc4)S3)CC2)cc1 (stereo unspecified)	KB-V1 cytotox inconclusive
O=C(NCc1ccco1)C1CC(c2ccccc2C(F)(F)F)=NO1 (stereo unspecified)	none
CC(=O)Cc1ccccc1OCC(=O)O	none
Cc1ccc(S(=O)(=O)N(CC(=O)Nc2ccc(Cl)c([N+](=O)[O-])c2)C2CCCCC2)cc1	SW480 rerep inconclusive, MCF10A rerep inconclusive, KB-3-1 cytotox inconclusive, KB-V1 cytotox 4.6µM
NC(=S)N=Nc1c(O)n(Cc2ccccc2)c2ccccc12	none
CC(C)(C)S(=O)(=O)c1cnc(N2CCCC2)nc1N	none
